High-throughput results: PubChem BioAssay, National Center for Advancing Translational Sciences (NCATS)
Sfp inh = inhibitors of Bacillus subtilis Sfp phosphopantetheinyl transferase; Q9F4F7; actives 3.5% (n = 310,000); AID 1490; Potency, µM, most hits filed as inhibitors; Biochemical Sfp PPTase activity, qHTS;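 note: the enzyme is Sfp with the accession as filed and its product quenches rhodamine fluorescence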
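Fluorescence-quenching assay: 15 nM Sfp-PPTase preincubated 15 min at room temperature with compound, then 5 uM rhodamine-CoA and 12.5 uM BHQ-2-labelled YbbR peptide added. Fluorescence (ex 525/em 598 nm) read at start and after 30 min; difference gives rate.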
BAZ2B block = blocks human BAZ2B; Q9UIF8; AlphaScreen BAZ2B-H3K14Ac peptide displacement; Potency, µM (top dose mostly 114 µM), usual class: inhibitors; actives 4.4% (n = 360,000); note: nearly all actives have a fitted effect of over 60% in size
Target sequence (Q9UIF8 whole entry, looked up): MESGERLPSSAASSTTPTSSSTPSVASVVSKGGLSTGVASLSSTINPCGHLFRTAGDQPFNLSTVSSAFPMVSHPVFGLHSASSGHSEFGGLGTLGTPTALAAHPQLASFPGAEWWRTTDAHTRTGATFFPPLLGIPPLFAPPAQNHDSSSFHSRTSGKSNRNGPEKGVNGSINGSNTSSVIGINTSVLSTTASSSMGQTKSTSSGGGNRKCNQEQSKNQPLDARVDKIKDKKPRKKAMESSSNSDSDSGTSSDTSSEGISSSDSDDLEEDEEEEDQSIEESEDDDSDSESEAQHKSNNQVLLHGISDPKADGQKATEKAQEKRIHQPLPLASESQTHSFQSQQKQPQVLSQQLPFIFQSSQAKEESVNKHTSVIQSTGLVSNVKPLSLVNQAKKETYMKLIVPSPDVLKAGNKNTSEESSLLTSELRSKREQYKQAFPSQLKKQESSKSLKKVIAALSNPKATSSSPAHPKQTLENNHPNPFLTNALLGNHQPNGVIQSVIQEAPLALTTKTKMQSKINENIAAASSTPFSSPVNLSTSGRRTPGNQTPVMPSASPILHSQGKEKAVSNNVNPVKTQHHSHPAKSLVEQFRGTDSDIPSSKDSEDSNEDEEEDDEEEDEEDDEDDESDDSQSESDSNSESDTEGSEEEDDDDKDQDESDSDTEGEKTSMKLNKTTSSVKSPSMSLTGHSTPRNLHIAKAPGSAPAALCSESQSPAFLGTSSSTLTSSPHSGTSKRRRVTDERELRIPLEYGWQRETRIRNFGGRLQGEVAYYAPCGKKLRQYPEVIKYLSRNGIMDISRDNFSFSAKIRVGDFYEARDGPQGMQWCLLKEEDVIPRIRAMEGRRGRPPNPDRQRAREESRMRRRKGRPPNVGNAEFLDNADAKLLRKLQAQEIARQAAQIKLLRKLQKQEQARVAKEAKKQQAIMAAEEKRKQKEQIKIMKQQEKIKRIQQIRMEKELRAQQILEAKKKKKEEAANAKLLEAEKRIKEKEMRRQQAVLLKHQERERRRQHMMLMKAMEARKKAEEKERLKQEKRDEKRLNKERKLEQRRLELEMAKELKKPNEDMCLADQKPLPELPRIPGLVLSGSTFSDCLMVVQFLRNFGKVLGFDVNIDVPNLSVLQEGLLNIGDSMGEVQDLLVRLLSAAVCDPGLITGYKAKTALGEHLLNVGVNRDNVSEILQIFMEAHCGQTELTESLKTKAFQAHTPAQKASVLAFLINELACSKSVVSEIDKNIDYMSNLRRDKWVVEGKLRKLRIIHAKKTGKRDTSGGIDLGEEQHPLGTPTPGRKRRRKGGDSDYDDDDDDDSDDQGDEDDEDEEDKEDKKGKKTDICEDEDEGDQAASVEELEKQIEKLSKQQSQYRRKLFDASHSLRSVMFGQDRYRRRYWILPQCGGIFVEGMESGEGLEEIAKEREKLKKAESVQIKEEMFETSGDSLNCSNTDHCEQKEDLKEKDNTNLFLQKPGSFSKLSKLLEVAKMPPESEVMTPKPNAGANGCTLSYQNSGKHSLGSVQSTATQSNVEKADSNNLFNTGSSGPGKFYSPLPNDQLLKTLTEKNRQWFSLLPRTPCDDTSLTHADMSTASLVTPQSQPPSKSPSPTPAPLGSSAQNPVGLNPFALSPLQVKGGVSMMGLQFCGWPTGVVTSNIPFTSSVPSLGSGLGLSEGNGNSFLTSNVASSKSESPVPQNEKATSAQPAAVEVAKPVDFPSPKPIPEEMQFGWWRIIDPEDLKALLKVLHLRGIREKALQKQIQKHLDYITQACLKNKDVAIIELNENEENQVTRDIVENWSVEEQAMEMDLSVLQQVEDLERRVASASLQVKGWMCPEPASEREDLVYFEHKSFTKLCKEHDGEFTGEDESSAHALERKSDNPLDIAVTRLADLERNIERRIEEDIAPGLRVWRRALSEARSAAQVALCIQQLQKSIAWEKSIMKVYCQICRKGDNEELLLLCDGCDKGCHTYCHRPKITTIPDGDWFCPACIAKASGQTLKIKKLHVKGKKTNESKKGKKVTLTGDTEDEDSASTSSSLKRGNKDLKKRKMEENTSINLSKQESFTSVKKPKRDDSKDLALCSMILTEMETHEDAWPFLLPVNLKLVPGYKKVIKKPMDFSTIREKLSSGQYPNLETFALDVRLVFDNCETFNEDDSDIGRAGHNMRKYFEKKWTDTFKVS
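AlphaScreen displacement of biotin-H3(5-23)K14Ac peptide (50 nM final) from BAZ2B (50 nM final) in PBS pH 7.4, 0.01% Tween-20; complex preformed 30 min RT, then compounds (top 110 uM) 30 min RT, beads 20 min dark.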
ALOX12 inh = ALOX12 (human) lipoxygenase inhibition. P18054. purified 12hLO, xylenol orange hydroperoxide absorbance. Potency, µM (top dose mostly 108 µM), most hits filed as inhibitors. actives 1.1% (n = 580,000)
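Hydroperoxide product was detected by ferrous iron/xylenol orange as the 573 to 405 nm absorbance ratio. Arachidonic acid at 40 uM (final) was turned over for 30 min at room temperature by 150 nM human 12hLO, pH 7.0 Hepes buffer, after 15 min compound preincubation.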
G9a block = G9a (human) methyltransferase inhibition | AID 504332 | Q96KQ7 | G9a H3K9 monomethylation, AlphaScreen, 2 h | actives 8.8% (n = 350,000) | Potency, µM (doses to about 102 µM), usual class: inhibitors; note: nearly all actives have a fitted effect of over 75% in size
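Chemiluminescent proximity detection of H3K9 monomethylation, read after 10 min bead incubation in the dark. Reaction: 20 nM G9a, 500 nM biotin-H3K9 peptide, 20 uM SAM cofactor, 2 h, room temperature, following 15 min enzyme-compound preincubation.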
HP1b chromo inh = inhibitors of HP1-beta chromodomain binding to methylated histone tails. P83916. AlphaScreen HP1-beta / biotin-H3K9me3 peptide binding. Potency, µM (series often up to 114 µM), most hits filed as inhibitors. actives 0.56% (n = 390,000). AID 540317; note: nearly all actives have a fitted effect of over 70% in size
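Compound inhibition of the preformed complex between 50 nM HP1-beta and 50 nM biotinylated H3K9me3 peptide was read by AlphaScreen. Buffer was PBS pH 7.4 with 0.01% Tween-20. Incubations ran 30 min at room temperature, with 10 ug/mL donor/acceptor beads.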
JMJD2A Tudor inh = JMJD2A Tudor domain (human) inhibition; O75164; AlphaScreen JMJD2A-Tudor / H3K4me3 peptide binding; AID 504339; Potency, µM (highest dose often 114 µM), hits mostly inhibitors; actives 4.4% (n = 390,000); note: nearly all actives have a fitted effect of over 50% in size
Numbers stand for hits; . = inactive; ? = inconclusive; / = no result given; ! = not confirmed by another sample; [ ] = dose if it differs, or a comment. In the library only some 8.7% were active in any assay of this set; here they are far more common. Calls come from the whole dose curve; as a rule, active = well fitted curve in the direction sought with a large enough effect; inconclusive = small, poorly fitted or top-dose-only effect, or another doubt; inactive = no such curve, though single readings can be large; an effect the other way counts as inactive or inconclusive.

SMILES	Sfp inh	BAZ2B block	ALOX12 inh	G9a block	HP1b chromo inh	JMJD2A Tudor inh
COc1ccc(NC(=O)c2c(NC(=O)CNCC(C)C)sc3c2CCC3)c(OC)c1	?	.	.	/	.	.
O=C(N/N=C/c1ccccn1)c1ccc(Br)o1	18µM	71µM	.	.	.	.
Cn1c(=O)c2c(-c3ccccc3)n(Cc3cccnc3)cc2n(C)c1=O	.	.	.	10µM	.	.
Cc1cccc(CN2CCSCC2)c1	.	?	?	?	?	20µM
O=C(O)c1ccccc1NC(c1ccccc1)c1ccc2cccnc2c1O (stereo not drawn)	/	/	18µM	/	25µM	28µM
COc1cc(-c2nc3ccccn3c2/N=C/c2cccc(OC)c2O)ccc1O	.	.	?	.	.	?
Cn1cc(/C=C/C(=O)c2ccccc2)c2ccccc21	50.1µM	.	.	.	.	.
COc1ccc(-n2c(Cc3cccn3C)nnc2SCC(=O)Nc2cc(Cl)ccc2OC)cc1	.	?	.	40µM	.	?
COc1ccccc1Nc1nc2c(s1)CCC2	40µM	.	.	25µM	.	.
COc1ccc(-n2c(Cc3cccn3C)nnc2SCC(=O)N2CCCC2)cc1	.	.	.	45µM	.	.
CCn1nc(C(=O)Nc2cc(Cl)ccc2Oc2ccc(OC)cc2)c2ccccc2c1=O	/	/	.	/	/	/
Cc1cc(C(=O)OCC(=O)N2CCCC2)c2ccccc2n1	.	.	.	.	.	.
COc1cccc2cc3c(=O)n(-c4ccccc4)nc-3oc12	.	?	.	?	.	44.7µM
CN(C)c1ccc(CCc2ccc(N)cc2)cc1	/	/	.	/	50.1µM	56.2µM
Nc1nc(SCc2nnc(SCC(=O)O)n2-c2ccccc2)nc2sc3c(c12)CCCC3	.	.	.	79.4µM	.	.
O=C(/C=C/c1ccco1)N(Cc1cccs1)C1CC1	/	/	35µM	/	/	/
O=C(CCn1nc(-c2ccc(Cl)cc2)c2ccccc2c1=O)Nc1ccc(Cl)cc1	/	/	.	/	/	/
COCc1nc(C2CCCN(C(=O)CC3CCCC3)C2)no1 (stereo not drawn)	/	/	.	/	/	/
CC(C)OCc1ccccc1CNS(=O)(=O)c1cc(F)cc(F)c1	/	/	.	/	/	/
CCOc1cccc(C(=O)Nc2ccc3oc(=O)ccc3c2)c1	/	/	.	/	/	/
O=C1C2C3C=CC(CO)(O3)C2C(=O)N1c1ccc(-c2ccccc2)cc1 (stereo not drawn)	5µM	.	/	1µM	/	/
CN1CCN(c2c(F)cc3c(=O)c(C(=O)O)cn4c3c2SCC4)CC1	.	?	?	7.9µM!	.	.
c1ccc(-c2cc(NCCN3CCCCC3)c3ccccc3n2)cc1	.	.	?	40µM	.	.
O=C(N[C@@H](Cn1ccc(=O)[nH]c1=O)C(=O)O)C1CC1	/	/	.	/	/	/
O=C(O)c1cnc2ccccc2n1	.	?	?	.	?	20µM
SMILES	Sfp inh	BAZ2B block	ALOX12 inh	G9a block	HP1b chromo inh	JMJD2A Tudor inh
O=C(NCc1ccc(Cl)cc1)c1ccn2cncc2c1	/	/	.	/	/	/
Cc1cc(/C=C2\SC(=S)NC2=O)c(C)n1-c1ccccc1	.	?	?	45µM	.	14µM
O=C(c1ccc(F)cc1)[C@@H]1[C@@H](C(=O)c2ccccc2)[C@@]2(C(=O)Nc3ccccc32)[C@H]2c3ccccc3C=CN12	.	?	/	7.08µM	/	/
COc1cc(-c2n[nH]c(=S)n2-c2ccc(Br)cc2)cc(OC)c1OC	.	.	?	/	.	50µM
CCCCN(C)CC(O)Cn1cc(/C=C/C(=O)c2ccc(OCC)cc2)c2ccccc21 (stereo not drawn)	44.7µM	?	.	50.1µM!	?	50.1µM
CCc1noc(C)c1C(=O)Nc1sc2c(c1C(N)=O)CCC2	/	/	.	/	/	/
Oc1ccc(/C=N/Nc2nc(N3CCCC3)nc(N3CCCC3)n2)cc1O	20µM	.	.	10µM	.	?
O=c1c2ccccc2oc2nc(-c3ccco3)n(Cc3ccccc3)c(=O)c12	.	56.2µM	.	?	.	.
Cc1cc(C)nc(CCNC(=O)CC2C(=O)NCCN2Cc2ccc(F)cc2Cl)n1 (stereo not drawn)	.	.	.	44.7µM	.	.
O=C(Nc1ccc(F)cc1F)Nc1ccc(F)cc1F	.	.	.	.	.	.
Cc1noc([C@@H]2Cc3nc[nH]c3CN2C(=O)Nc2ccccc2)n1	/	/	.	/	/	/
CCOC(=O)/C(C#N)=C\NC(C)=O	/	/	.	/	/	/
OC(COc1ccccc1)CN1CCC(Cc2ccccc2)CC1 (stereo not drawn)	.	.	7.9µM	.	.	.
Nc1nccnc1C(=O)NCC#Cc1cccc(C(F)(F)F)c1	/	/	.	/	/	/
CC1CCC(NC(=S)NCCN(C)C)CC1 (stereo not drawn)	?	50µM	.	40µM	.	7.9µM
CC(CN1CCCCC1)NC(=O)c1scnc1-c1ccccc1 (stereo not drawn)	/	/	5.62µM	/	/	/
COc1ccc(C(=O)N2CCN(c3cccc(Cl)c3)CC2)cc1	.	.	.	.	.	.
CC1=C(C(=O)O)N2C(=O)C(NC(=O)c3c(F)cccc3F)C2SC1 (stereo not drawn)	/	?	?	44.7µM	.	.
CCOC(=O)CN1C(=O)S/C(=C\c2ccc(-c3cccc(C(=O)O)c3C)o2)C1=O	/	/	.	/	.	.
COc1ccc(N2CCN(Cc3nnnn3C3CCCCC3)CC2)cc1	.	.	.	50.1µM	?	.
O=C(CC(=O)c1ccc(Cl)cc1)c1ccc(Cl)cc1	/	/	.	/	/	/
O=C(CCc1ncc(-c2ccc(Cl)cc2)o1)N1CCOCC1	/	/	.	/	/	/
COc1ccc(NC2=C(NC(C)=O)C(=O)c3ccccc3C2=O)cc1	.	?	.	?	?	.
O=C(c1ccccc1)N1CCC(N2CCOC2=O)CC1	/	/	.[12.5 µM]	/	/	/
COc1cc(C)ccc1OCc1ccc(C(N)=O)cc1	/	/	.	/	/	/
SMILES	Sfp inh	BAZ2B block	ALOX12 inh	G9a block	HP1b chromo inh	JMJD2A Tudor inh
O=S(=O)(c1ccc(Cl)cc1)N1CN(CC2CCCO2)c2nc3ccccc3nc21 (stereo not drawn)	.	.	.	40µM	.	.
COc1ccc2nc(C)cc(N/N=C/c3ccccc3)c2c1	/	.	/	.[12.7 µM]	.	?
Cc1nc2nc(SCC(=O)C(C)(C)C)[nH]c2cc1Br	.	.	.	.	.	?
COc1ccc(S(=O)(=O)N2CCN(CC(=O)c3c(N)n(C)c(=O)n(C)c3=O)CC2)cc1OC	/	/	.	/	/	/
N#CCN(C(=O)c1ccc2c(c1)OCCCO2)C1CC1	/	/	.	/	/	/
Cc1ccc(NC(=S)NC(=O)c2ccccc2)cc1NC(=S)NC(=O)c1ccccc1	25µM	.	4µM	?	.	.
COc1ccc(NC(=O)COc2ccc(Cl)cc2Cl)c2cccnc12	/	/	.	/	/	/
